Results with a measured potency or affinity are listed apart. The source made the active and inactive calls. How the calls were made is not given here.
Target: Protein RecA (Mycobacterium tuberculosis (strain ATCC 25618 / H37Rv)) (UniProt P9WHJ3)
Assay: GFP RecA biochemical assay with DTT, Mycobacterium tuberculosis H37Rv, confirmatory dose response (AID 493233)

Sequence of Protein RecA (Mycobacterium tuberculosis (strain ATCC 25618 / H37Rv)) (P9WHJ3 whole entry, looked up): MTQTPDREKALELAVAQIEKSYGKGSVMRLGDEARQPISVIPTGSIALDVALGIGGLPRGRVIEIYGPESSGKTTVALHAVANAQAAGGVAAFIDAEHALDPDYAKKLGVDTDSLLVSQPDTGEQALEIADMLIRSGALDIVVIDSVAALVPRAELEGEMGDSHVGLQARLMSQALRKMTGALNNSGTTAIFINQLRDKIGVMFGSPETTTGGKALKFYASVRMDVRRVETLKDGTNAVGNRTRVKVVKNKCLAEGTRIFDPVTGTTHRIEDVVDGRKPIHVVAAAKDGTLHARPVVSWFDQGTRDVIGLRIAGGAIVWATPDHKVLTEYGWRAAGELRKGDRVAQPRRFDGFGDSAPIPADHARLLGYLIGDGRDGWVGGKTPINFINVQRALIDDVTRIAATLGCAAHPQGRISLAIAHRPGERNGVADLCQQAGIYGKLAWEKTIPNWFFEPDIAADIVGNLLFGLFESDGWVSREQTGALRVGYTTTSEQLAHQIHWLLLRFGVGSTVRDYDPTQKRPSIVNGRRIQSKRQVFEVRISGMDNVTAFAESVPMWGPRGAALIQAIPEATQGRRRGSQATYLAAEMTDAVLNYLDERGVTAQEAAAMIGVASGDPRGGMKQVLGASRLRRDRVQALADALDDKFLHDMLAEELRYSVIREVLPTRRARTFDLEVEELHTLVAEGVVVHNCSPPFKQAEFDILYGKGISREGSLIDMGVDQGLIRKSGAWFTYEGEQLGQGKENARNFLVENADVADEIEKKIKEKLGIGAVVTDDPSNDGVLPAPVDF

Nc1cn(-c2ccccc2)nc1-c1ccc(F)cc1 was tested, and the outcome was “inactive”.
For C/C(=N\NC(=O)c1ccncc1)c1cc2ccccc2oc1=O, the outcome was “inactive”.
